Experimental data: PubChem BioAssay
Calls of active or inactive are those of the source.

Assays:
[1] = A549 cell viability effects, profiling panel, calcein-AM fluorescence, 48 h, basal (AID 1162); details: higher = more signal
[2] = adipocyte viability effects, profiling panel, cell-based, 3T3-L1 adipocytes, calcein-AM fluorescence, 48 h, basal (AID 1163); details: 3T3-L1 adipocytes viability, higher = more signal
[3] = HepG2 cell viability effects, profiling panel, calcein-AM fluorescence, 48 h, basal (AID 1164); details: higher = more signal
[4] = MM1S cell viability effects, profiling panel, calcein-AM fluorescence, 48 h, basal (AID 1165); details: higher = more signal;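 further: viability of MM1S multiple myeloma cells under basal unstimulated conditions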
[5] = basal RPMI8226 viability, no added stimulus, profiling panel, cell-based, calcein-AM fluorescence, 48 h, PK04 Diversity Set (AID 1166); details: RPMI8226 myeloma viability, higher = more signal;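 further: cells grown under basal conditions without added stimulus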
[6] = basal HepG2 mitochondrial membrane potential changes, profiling panel, cell-based, JC-1 fluorescence, 24 h, 100 nL compound (AID 1167); details: higher = more signal
[7] = basal 3T3-L1 adipocyte mitochondrial potential changes, profiling panel, cell-based, JC-1 fluorescence, 3T3-L1 adipocytes, 24 h, 100 nL compound (AID 1168); details: JC-1 mitochondrial fluorescence, higher = more signal, called active from +8 up or from −8 down
[8] = basal RPMI8226 mitochondrial membrane potential changes, profiling panel, cell-based, JC-1 fluorescence, 24 h, 100 nL compound (AID 1169); details: RPMI8226 myeloma, JC-1 mitochondrial potential fluorescence, higher = more signal
[9] = basal MM1S mitochondrial membrane potential changes, profiling panel, cell-based, JC-1 fluorescence, 24 h, 100 nL compound (AID 1170); details: higher = more signal
[10] = A549 lung cancer cell viability effects, profiling panel, resazurin fluorescence, 24 h, PK04 Diversity Set (AID 1171); details: higher = more signal, called active from +8 up or from −8 down
Further: test concentration not given here.

SMILES	z-score [1]	z-score [2]	z-score [3]	z-score [4]	z-score [5]	z-score [6]	z-score [7]	z-score [8]	z-score [9]	z-score [10]
O=C1C2C=CC(C(O)c3ccc(F)cc3)N(n3cnnc3)C2C(=O)N1Cc1ccccc1 (stereo not given)	-0.184	0.799	-1	-0.0875	-1.08	-0.518	-0.633 (inactive)	-0.0973	0.0911	-1.29 (inactive)
COc1ccc(-c2nc(-c3ccccc3)c3c(c2C)CO[Si]3(C(C)C)C(C)C)cn1	-0.0364	-0.628	-0.292	-1.03	-3.63	-0.922	-1.72 (inactive)	-0.443	-0.294	1.95 (inactive)
COc1ccc([Si](C)(C)[C@@H]2[C@@H](CC(=O)N(CCO)Cc3ccccc3)O[C@]3(C(=O)N(Cc4cccc(N5CCOC5=O)c4)c4ccccc43)[C@H]2C)cc1	-1.23	0.836	-1.64	-2.66	-3.51	-0.0766	0.0933 (inactive)	-1.07	-0.991	-2.25 (inactive)
Cc1ccc(S[C@]2(C(=O)O)CC(=O)N(Cc3ccccc3Cl)[C@@H]2c2ccc(CO)cc2I)cc1	-0.794	-0.551	-0.828	-2.94	-2.92	-0.508	-1.14 (inactive)	-0.615	-0.589	0.459 (inactive)
Cc1ccc(S[C@]2(C(=O)O)CC(=O)N(C3Cc4ccccc4C3)[C@@H]2c2ccc(CO)cc2)cc1	-0.197	0.729	-0.574	-0.428	-2.56	0.125	-0.58 (inactive)	0.522	0.353	-0.831 (inactive)
COCCOC(=O)N1C(=O)[C@@]2(c3cc(C#CC4=CCCCC4)ccc31)[C@H](c1ccc(OCCO)cc1)N1[C@H](c3ccccc3)[C@H](c3ccccc3)OC(=O)[C@H]1[C@@H]2C(=O)NC[C@H](O)c1ccccc1	0.148	0.72	0.688	-1.54	-2.03	-0.9	0.758 (inactive)	-0.784	-0.964	0.607 (inactive)
CCCC[C@@H]1C[C@H]1[C@@H](NC(=O)c1ccccc1)c1ccc(C(F)(F)F)cc1	-1.46	-0.999	-0.959	0.256	-0.372	0.494	-0.259 (inactive)	0.677	-1.24	-0.0143 (inactive)
CN(C)CCCNC(=O)[C@@H]1c2ccccc2C(=O)N(Cc2ccccc2Cl)[C@H]1c1ccc(CO)cc1	0.904	0.841	0.112	-0.147	-0.872	1.5	0.517 (inactive)	0.114	0.599	0.508 (inactive)
COc1cccc(/C=C/C=O)c1	0.482	-0.132	0.844	-1.38	-0.803	1.04	0.532 (inactive)	-0.109	-0.253	0.336 (inactive)
COCCOC(=O)N1C(=O)[C@@]2(c3cc(C#Cc4ccc(OC)cc4)ccc31)[C@H](C(=O)Nc1nc3ccccc3s1)[C@H]1C(=O)O[C@H](c3ccccc3)[C@H](c3ccccc3)N1[C@@H]2c1ccc(O)cc1	0.373	1.31	-0.375	-1.18	-1	-2.78	1.1 (inactive)	-0.544	-0.766	0.0344 (inactive)
COCCOC(=O)N1C(=O)[C@@]2(c3cc(C#CC4=CCCCC4)ccc31)[C@H](C(N)=O)[C@H]1C(=O)O[C@H](c3ccccc3)[C@H](c3ccccc3)N1[C@@H]2c1ccccc1OCCO	-2.23	0.619	-3.63	-3.29	-3.99	-2.49	2.7 (inactive)	-0.819	-1.6	-2.57 (inactive)
COC(=O)[C@@]1(Cc2ccccc2)[C@H]2c3cc(C(=O)N(C)C)n(CCc4ccc(O)c(OC)c4)c3C[C@H]2CN1C(=O)c1ccccc1	0.0634	-0.121	0.343	-1.32	-0.0242	-0.533	-0.9 (inactive)	-0.665	-0.241	0.641 (inactive)
COC(=O)c1cn(C[C@@H](Cc2ccccc2)NC(=O)N[C@H](CO)CCc2oc(C(C)=O)c(C(=O)OC)c2C(=O)OC)nn1	-0.282	0.53	-0.0248	0.408	0.206	0.629	1.09 (inactive)	-0.0706	0.962	0.0604 (inactive)
NCCCCCCNC(=O)[C@@H]1C[C@@H]2C(=O)N[C@@H](CCCCN)C(=O)N2[C@@H]1c1cccc(OCCO)c1	0.892	-0.452	0.514	0.835	0.986	0.0199	0.759 (inactive)	-0.639	-0.451	0.551 (inactive)
COC(=O)[C@@]1(Cc2ccc(F)cc2)[C@H]2c3cc(C(=O)N(C)C)n(Cc4cc(F)cc5c4OCOC5)c3C[C@H]2CN1C(=O)c1ccccc1	0.217	0.572	0.607	-1.25	-1.9	1.76	-0.737 (inactive)	-0.74	-0.942	-1.8 (inactive)
CCOC(=O)C1CCCCN1 (stereo not given)	-0.293	0.542	0.0621	0.481	0.166	-0.319	0.121 (inactive)	0.292	0.319	-0.642 (inactive)
CN(C)CCCCNC(=O)[C@@H]1C[C@@H]2C(=O)N[C@@H](Cc3ccccc3)C(=O)N2[C@@H]1c1cccc(OCCO)c1	1.74	0.296	1.13	-0.729	0.573	1.88	0.76 (inactive)	-0.0777	0.108	-0.0805 (inactive)
CN(C)C(=O)C1N=C(c2ccc(OCCCO)cc2)N(c2ccccc2)O1 (stereo not given)	0.676	-0.214	0.411	0.237	-0.254	0.261	0.756 (inactive)	-0.0214	-0.911	0.304 (inactive)
COC(=O)c1c(CC[C@@H](CO)NC(=O)N[C@H](Cn2cc(C3(O)CCCCC3)nn2)C(C)C)oc(C(C)=O)c1C(=O)OC	-0.233	1.36	-0.134	-0.722	0.0074	0.74	0.595 (inactive)	0.355	-0.202	-1.06 (inactive)
CC(C)N1C(=O)C[C@@](C(=O)NCCCN(C)C)(c2ccc([N+](=O)[O-])cc2)[C@H]1c1ccc(CO)cc1	0.173	0.165	-0.093	-0.367	0.768	-0.459	-1.18 (inactive)	0.701	0.169	-0.28 (inactive)
COC(=O)c1nc2oc1CC[C@@H](CO)NC(=O)N(C)Cc1cnnn1C[C@H](Cc1ccccc1)NC2=O	0.0656	-0.65	0.537	1.01	0.529	0.912	1.25 (inactive)	-0.912	-0.511	0.634 (inactive)
